Measured values taken from PubChem BioAssay.
Several values for one entry are separate records, joined by “and”; a condition that tells them apart may be missing. Identical values can stand only once. Activity calls are given as the source filed them.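 The calls were made as follows, unless noted: active = compounds whose cell count with miR-34 switched on is under 0.7 times the count with it off; inactive = the rest.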

How the values were obtained:
[1] = sensitizers of A549 cells to miR-34 induction, primary screen, imaging, A549 dox-inducible miR-34, nuclei and caspase counts (AID 1347080); details: A549 miR-34 inducible, Hoechst nuclei count, 48 h
[2] = target: NAD(+) hydrolase SARM1 (Homo sapiens) (UniProt Q6SZW1); test: SARM1 TIR NADase inhibitors, cell lysate, NAD-Glo luminescence (AID 1508614;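 active = compound whose remaining NAD level is above about 45 nM, limit read from the data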;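 also: higher remaining NAD means stronger inhibition of SARM1 NADase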); details: SAM-TIR HEK293T lysate NADase, at 1 µM, stronger effect = higher value
NAD(+) hydrolase SARM1 (Homo sapiens), sequence (Q6SZW1 whole entry, looked up, the tested form may be a part): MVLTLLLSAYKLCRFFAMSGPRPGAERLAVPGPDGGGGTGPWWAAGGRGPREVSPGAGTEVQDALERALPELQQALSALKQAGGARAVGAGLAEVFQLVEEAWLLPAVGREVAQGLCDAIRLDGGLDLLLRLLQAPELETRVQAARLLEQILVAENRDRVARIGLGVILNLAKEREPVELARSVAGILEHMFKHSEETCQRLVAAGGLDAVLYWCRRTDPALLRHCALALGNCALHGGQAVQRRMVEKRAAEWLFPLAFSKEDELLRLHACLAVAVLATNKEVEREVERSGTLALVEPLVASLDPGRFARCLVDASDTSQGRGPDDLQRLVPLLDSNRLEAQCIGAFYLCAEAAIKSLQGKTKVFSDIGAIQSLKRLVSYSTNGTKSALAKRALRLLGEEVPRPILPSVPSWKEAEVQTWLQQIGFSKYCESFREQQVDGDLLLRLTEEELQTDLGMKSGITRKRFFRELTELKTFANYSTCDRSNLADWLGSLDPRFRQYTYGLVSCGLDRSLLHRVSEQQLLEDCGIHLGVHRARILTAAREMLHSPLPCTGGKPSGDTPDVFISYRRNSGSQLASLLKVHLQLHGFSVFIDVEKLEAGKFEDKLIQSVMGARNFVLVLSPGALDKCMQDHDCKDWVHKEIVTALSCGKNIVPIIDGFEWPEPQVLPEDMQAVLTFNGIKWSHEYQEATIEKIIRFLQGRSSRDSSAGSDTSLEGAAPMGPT

[3] = target: Mitogen-activated protein kinase 7 (Homo sapiens) (UniProt Q13164); test: ERK5 transactivation activators in reporter cells, primary screen, cell-based, HTS (AID 1508626;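 active = luciferase signal above three times the same-plate solvent-only control wells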;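 also: luciferase driven by Gal4-ERK5 fusion binding five Gal4 sites before minimal TATA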); details: HeLa Gal4-ERK5 transactivation, 18 h, at 5 µM, stronger effect = higher value
Mitogen-activated protein kinase 7 (Homo sapiens), sequence (Q13164 whole entry, looked up, the tested form may be a part): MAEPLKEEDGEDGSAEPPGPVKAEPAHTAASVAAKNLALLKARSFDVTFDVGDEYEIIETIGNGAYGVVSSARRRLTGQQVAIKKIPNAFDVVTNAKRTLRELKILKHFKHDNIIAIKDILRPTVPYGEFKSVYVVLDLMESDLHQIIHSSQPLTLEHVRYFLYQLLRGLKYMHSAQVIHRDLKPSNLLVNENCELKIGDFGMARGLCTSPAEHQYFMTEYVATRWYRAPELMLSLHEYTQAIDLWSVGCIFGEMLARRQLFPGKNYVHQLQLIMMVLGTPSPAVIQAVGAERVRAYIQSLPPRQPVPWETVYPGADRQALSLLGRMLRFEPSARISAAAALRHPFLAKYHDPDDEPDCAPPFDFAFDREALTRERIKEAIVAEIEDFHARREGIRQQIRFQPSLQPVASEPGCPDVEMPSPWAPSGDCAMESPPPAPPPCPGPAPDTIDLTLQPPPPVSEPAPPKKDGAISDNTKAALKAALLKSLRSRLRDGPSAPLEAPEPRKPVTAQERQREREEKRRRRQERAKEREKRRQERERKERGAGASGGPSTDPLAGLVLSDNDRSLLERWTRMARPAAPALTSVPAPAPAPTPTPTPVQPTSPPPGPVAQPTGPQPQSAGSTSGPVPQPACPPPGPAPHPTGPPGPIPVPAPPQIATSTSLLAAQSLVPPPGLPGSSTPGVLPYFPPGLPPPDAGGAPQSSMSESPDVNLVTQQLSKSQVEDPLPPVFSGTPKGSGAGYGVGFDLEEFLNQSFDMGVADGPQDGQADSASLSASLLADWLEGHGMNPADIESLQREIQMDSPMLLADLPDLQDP

[4] = survival rescue of mitochondrial mutant cells in low glucose, primary screen, MELAS cybrids, Rieske KO mouse fibroblasts, CellTiter-Glo (AID 1508586;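 active = mean z-score across replicates of 1.96 or higher in either the MELAS or the Rieske mutant cell line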;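 also: z relative to plate mean and SD of compound and empty wells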)
[5] = viability rescue of complex I mutant cybrids, primary screen, cell-based, galactose medium, ATP luminescence (AID 1645843;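 active = z-score of at least 1.8 in each of two replicates, scored against plate mean and spread of sample wells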;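 also: positive z means more ATP and so rescue of galactose-driven cybrid death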); details: complex I mutant cybrid cells, 72 h, stronger effect = higher value
[6] = stronger effect = lower value, cell number ratio, induced over uninduced
[7] = measured here: relative caspase fold change +Dox/-Dox
[8] = measured here: total cells with miR-34 induction, stronger effect = lower value
[9] = measured here: total cells without miR-34 induction
[10] = MELAS cybrid survival, CellTiter-Glo 48 h, stronger effect = higher value
[11] = Rieske KO mouse fibroblast survival, CellTiter-Glo 72 h

Row | SMILES | fold change [1, 6] | fold change [1, 7] | cell count [1, 8] | cell count [1, 9] | remaining NAD [2] | luciferase signal [3] | z-score [4, 10] | z-score [4, 11] | z-score [5]
1 | Nc1ccc(C(=O)O)cc1 | 0.846 (inactive) | 0.809 | 10600 | 12500 | 10 nM (inactive) | 40 AU (inactive) |  |  | 
2 | CC(=O)OCC(COC(C)=O)OC(C)=O | 0.85 (inactive) | 3.03 | 10700 | 12600 | 10 nM (inactive) | 8 AU (inactive) |  |  | 
3 | CC1CCC(NC(=O)N(CCCl)N=O)CC1 (configuration not stated) | 0.814 (inactive) | 5.15 | 9380 | 11500 | 10 nM (inactive) | 44 AU (inactive) |  |  | 
4 | Cc1[nH]cnc1CN1CCc2c(c3ccccc3n2C)C1=O | 0.98 (inactive) | 1.07 | 9740 | 9940 |  |  | 0.685 (inactive) | 0.531 | -0.045 (inactive)
5 | CN1CCN(C2=Nc3cc(F)ccc3Cc3ccccc32)CC1 | 0.822 (inactive) and 0.853 (inactive) | 1.3 and 0.98 | 5980 and 8510 | 7280 and 9980 |  |  | -0.621 (inactive) | 0.127 | -0.47 (inactive) and -0.18 (inactive)
6 | Nc1ccc(C(=O)Oc2ccccc2)c(O)c1 | 0.872 (inactive) | 1.07 | 9720 | 11100 | 10 nM (inactive) | 84 AU (inactive) |  |  | 
7 | O=C(O)c1ccc(S(=O)(=O)N(Cl)Cl)cc1 | 0.899 (inactive) | 0.716 | 11500 | 12800 | 10 nM (inactive) | 48 AU (inactive) |  |  | 
8 | NC1CCN(c2nc3c(cc2F)c(=O)c(C(=O)O)cn3-c2ccc(F)cc2F)C1 (configuration not stated) | 0.986 (inactive) and 0.879 (inactive) | 1.53 and 1.43 | 9740 and 8420 | 9880 and 9570 |  |  | -0.38 (inactive) and 0.118 (inactive) | -2.21 and -0.244 | 0.62 (inactive) and -0.04 (inactive)
9 | Cc1cc(O)cc(C)c1Cl | 0.933 (inactive) | 1.14 | 10100 | 10800 | 10 nM (inactive) | 32 AU (inactive) |  |  | 
10 | CCN(CC)C(=O)c1cccc(C)c1 | 0.989 (inactive) | 1.76 | 11700 | 11800 | 10 nM (inactive) | 68 AU (inactive) |  |  | 
11 | CCCCNc1c(C(=O)OCC)c(C)nc2c1cnn2CC | 1.09 (inactive) and 0.956 (inactive) and 0.928 (inactive) | 1.73 and 0.694 and 0.876 | 9150 and 8740 and 7780 | 8430 and 9140 and 8370 |  |  | 2.27 (active) | 1.7 | 0.17 (inactive) and 0.34 (inactive)
12 | Cc1cccc(C(=O)O)c1O | 0.963 (inactive) | 0.915 | 8670 | 9000 | 10 nM (inactive) | 68 AU (inactive) |  |  | 
13 | CO[C@@]1(NC(=O)C(C(=O)O)c2ccc(O)cc2)C(=O)N2C(C(=O)O)=C(CSc3nnnn3C)CO[C@@H]21 (some centres not stated) | 0.852 (inactive) | 0.729 | 11300 | 13300 | 10 nM (inactive) | 32 AU (inactive) |  |  | 
14 | C=CCc1ccc(O)c(OC)c1 | 0.949 (inactive) | 0.583 | 11000 | 11600 | 10 nM (inactive) | 12 AU (inactive) |  |  | 
15 | COc1cc(C(=O)NC2CCCNC2)cc(OC)c1OC (configuration not stated) | 0.933 (inactive) and 1.06 (inactive) | 1.12 and 0.508 | 9210 and 8810 | 9870 and 8310 |  |  | -0.284 (inactive) and -1.2 (inactive) | -0.165 and -1.23 | 0.125 (inactive)
16 | O=c1cc(CO)occ1O | 0.923 (inactive) | 0.344 | 9020 | 9780 |  |  | 0.152 (inactive) | -0.154 | 1.06 (inactive)
17 | Cc1cc2nc3c(=O)[nH]c(=O)nc-3n(C[C@H](O)[C@H](O)[C@H](O)CO)c2cc1C | 0.873 (inactive) | 1.61 | 7920 | 9080 | 10 nM (inactive) | 80 AU (inactive) |  |  | 
18 | C[C@@H]1CN(c2c(F)c(F)c3c(=O)c(C(=O)O)cn(C4CC4)c3c2F)C[C@H](C)N1 | 0.896 (inactive) | 0.855 | 8680 | 9690 | 10 nM (inactive) |  |  |  | 
19 | CC(=O)Nc1ccc(S(=O)(=O)Nc2ccc([N+](=O)[O-])cc2)cc1 | 0.908 (inactive) | 3.51 | 11400 | 12500 | 10 nM (inactive) | 24 AU (inactive) |  |  | 
20 | Oc1cccc(O)c1 | 0.918 (inactive) | 2.54 | 12000 | 13100 | 10 nM (inactive) | 20 AU (inactive) |  |  | 
21 | CCCCCCc1ccc(O)cc1O | 0.901 (inactive) | 1.55 | 11000 | 12200 | 10 nM (inactive) | 20 AU (inactive) |  |  | 
22 | NC(=O)c1ccc([N+](=O)[O-])cc1Cl | 0.897 (inactive) | 3.38 | 11800 | 13200 | 10 nM (inactive) | 180 AU (inactive) |  |  | 
23 | O=C(O)CCCCC1CCSS1 (configuration not stated) | 1.15 (inactive) | 0.668 | 6920 | 6020 | 10 nM (inactive) |  |  |  | 

Row | SMILES | fold change [1, 6] | fold change [1, 7] | cell count [1, 8] | cell count [1, 9] | remaining NAD [2] | luciferase signal [3] | z-score [4, 10] | z-score [4, 11] | z-score [5]
24 | CC(=O)Nc1c(I)cc(I)c(C(=O)O)c1I | 0.913 (inactive) | 2.27 | 12100 | 13200 | 10 nM (inactive) | 40 AU (inactive) |  |  | 
25 | Cc1cc(C(C)(C)C)c(O)c(C(C)(C)C)c1 | 0.871 (inactive) | 0.986 | 10700 | 12300 | 10 nM (inactive) | 20 AU (inactive) |  |  | 
26 | Oc1ccc(Cl)c2cccnc12 | 0.902 (inactive) | 0.654 | 10900 | 12000 | 10 nM (inactive) | 60 AU (inactive) |  |  | 
27 | NC(=O)c1ccccc1O | 0.92 (inactive) | 3.12 | 11700 | 12800 | 10 nM (inactive) | 56 AU (inactive) |  |  | 
28 | O=C(CCBr)N1CCN(C(=O)CCBr)CC1 | 0.869 (inactive) | 2.68 | 6360 | 7310 | 10 nM (inactive) | 92 AU (inactive) |  |  | 
29 | COc1ccc(-c2cc(C(F)F)nn2-c2ccc(S(N)(=O)=O)cc2)cc1F | 0.791 (inactive) | 2.48 | 10300 | 13000 | 10 nM (inactive) | 44 AU (inactive) |  |  | 
30 | CC(=O)OCC1=C(C(=O)O)N2C(=O)[C@@H](NC(=O)CSc3ccncc3)[C@H]2SC1 | 0.915 (inactive) | 4.65 | 11600 | 12700 | 10 nM (inactive) | 32 AU (inactive) |  |  | 
31 | COc1cc(C)nc(-n2nc(C)cc2OC)n1 | 0.917 (inactive) and 1.02 (inactive) | 1.25 and 2.09 | 8860 and 9160 | 9670 and 8950 |  |  | 0.813 (inactive) | 0.154 | 0.61 (inactive)
32 | CN1CCN(c2cc3c(cc2F)c(=O)c(C(=O)O)cn3-c2ccc(F)cc2)CC1 | 0.87 (inactive) | 0.995 | 6840 | 7860 | 10 nM (inactive) |  |  |  | 
33 | OCc1ccccc1O | 0.861 (inactive) | 4.19 | 10600 | 12400 | 10 nM (inactive) | 28 AU (inactive) |  |  | 
34 | CCCCCC(C)N (configuration not stated) | 0.893 (inactive) | 1.93 | 11000 | 12400 | 10 nM (inactive) |  |  |  | 
35 | COCc1c(C(C)C)nc(C(C)C)c(/C=C/[C@@H](O)C[C@@H](O)CC(=O)O)c1-c1ccc(F)cc1 | 1.07 (inactive) | 1.46 | 1320 | 1240 |  |  | -1.23 (inactive) | -0.402 | -2.23 (inactive)
36 | O=C1OC(c2ccc(O)cc2)(c2ccc(O)cc2)c2ccccc21 | 0.823 (inactive) | 1.14 | 10900 | 13200 | 10 nM (inactive) | 84 AU (inactive) |  |  | 
37 | CCOC(N)=O | 0.875 (inactive) | 3.55 | 11200 | 12800 | 10 nM (inactive) | 24 AU (inactive) |  |  | 
38 | Oc1c(I)cc(I)c2cccnc12 | 0.894 (inactive) | 1.48 | 10900 | 12200 | 10 nM (inactive) | 16 AU (inactive) |  |  | 
39 | CC(=O)NO | 0.922 (inactive) | 0.946 | 11300 | 12300 | 10 nM (inactive) | 52 AU (inactive) |  |  | 
40 | Nc1ccc(C(=O)O)c(O)c1 |  |  |  | 10200 and 11500 and 13800 | 10 nM (inactive) | 44 AU (inactive) | -0.177 (inactive) and -0.201 (inactive) and 0.567 (inactive) | -0.173 and -0.712 and -0.26 | 0.45 (inactive)
41 | Cc1cc(C)cc(OCC2CNC(=O)O2)c1 (configuration not stated) | 0.878 (inactive) | 2.33 | 10800 | 12400 | 10 nM (inactive) | 72 AU (inactive) |  |  | 
42 | NC[C@H]1O[C@H](O[C@H]2[C@H](O)[C@@H](O[C@H]3O[C@H](CO)[C@@H](O)[C@H](N)[C@H]3O)[C@H](N)C[C@@H]2N)[C@H](N)[C@@H](O)[C@@H]1O | 0.901 (inactive) | 2.25 | 11700 | 13000 | 10 nM (inactive) | 76 AU (inactive) |  |  | 
43 | CN1CCCN=C1COC(=O)C(O)(c1ccccc1)C1CCCCC1 (configuration not stated) | 0.832 (inactive) | 3.67 | 10300 | 12400 | 10 nM (inactive) | 80 AU (inactive) |  |  | 
44 | O=C(c1ccc(F)cc1)C1CCN(CCn2c(=S)[nH]c3ccccc3c2=O)CC1 | 0.921 (inactive) and 0.889 (inactive) | 1.65 and 1.01 | 8480 and 7360 | 9210 and 8290 |  |  |  |  | -0.715 (inactive) and -0.61 (inactive)
45 | CC(Cc1ccccc1)(NC(=O)CN)c1ccccc1 (configuration not stated) | 0.999 (inactive) and 0.923 (inactive) | 2.09 and 0.645 | 9240 and 8260 | 9260 and 8950 |  |  |  |  | 0.32 (inactive) and -0.22 (inactive)
46 | CC1CCN(CCCC(=O)c2ccc(F)cc2)CC1 | 0.922 (inactive) and 0.888 (inactive) and 0.964 (inactive) | 0.574 and 0.823 and 1.18 | 9000 and 9720 and 9030 | 9760 and 10900 and 9370 |  |  |  |  | 0.28 (inactive) and -0.14 (inactive)
